Values joined by “and” are separate entries in the source; they are usually repeats but may differ in a detail not shown here. Equal values may be shown once. Records with an inconclusive call do not appear. Where a call stands in place of a potency, no number is given. The source holds several records for some structures; these can differ, active in one and inactive in another. Active and inactive are the calls of the source. Calls follow the shape of the dose curve; as a rule, active = well fitted inhibition curve with a large enough effect in the repeat runs; inconclusive = weak or mixed curves; inactive = no such curve, though single readings can be large or run the other way.
Test: qHTS assay to identify small molecule antagonists of the estrogen related receptor (ERR) signaling pathway from Tox21 library (AID 1224848); also: nearly all actives have a fitted effect of over 50% in size
Details: ERR reporter cell line, luciferase antagonist mode, 18 h; series mostly up to 92.4 µM
Source text: U.S. Tox21 Program National Center for Advancing Translational Sciences [NCATS] NIH Chemical Genomics Center [NCGC] U.S. Environmental Protection Agency [EPA] National Institutes of Environmental Health Sciences [NIEHS] National Toxicology Program [NTP] U.S. Food and Drug Administration [FDA] Tox21 Assay Overview: Estrogen related receptors (ERRs), the first orphan nuclear receptors discovered, play an important role in the control of cellular energy metabolism. ERRs are required for high-energy production in response to the environmental challenges. ERR-alpha was also identified as an adverse marker for breast cancer progression; ERR-alpha-positive tumors have a poor prognosis. To screen and to identify environmental compounds that perturb the ERR signaling pathways could provide valuable information for potential therapeutic or preventive measures in the treatment of metabolic disease. For identifying ERR antagonists, ERR cell line (provided by NTP) has been used to screen Tox21 10K library.
Tox21 Assay Protocol Summary: The ERR cells were dispensed at 2,000 cells/5 ul/well in 1536-well white plates using a Multidrop dispenser. After the assay plates were incubated at a 37 C/5% CO2 incubator for 6 hours, 23 nL of compounds dissolved in DMSO, positive and negative controls or DMSO only was transferred to the assay plate by a pin tool. The plates were incubated at 37 C for 18 hours. 4 ul/well of One-Glo reagent was added into the assay plates using a Flying Reagent Dispenser. After 30-minute incubation at room temperature, the luminescence intensity in the plates was measured using a ViewLux plate reader.
Potency is read from the fitted curve at half-maximal effect.

Row | SMILES | Potency
1 | OC[C@H]1O[C@@](CO)(O[C@H]2O[C@H](CO)[C@@H](O)[C@H](O)[C@H]2O)[C@@H](O)[C@@H]1O | inactive
2 | COS(C)(=O)=O | inactive
3 | ON=C1CCCCC1 | inactive
4 | COc1ccc(Nc2ccccc2)c(C)c1 | inactive
5 | O=C(O)c1ccccc1C(c1ccc(O)cc1)c1ccc(O)cc1 | inactive
6 | O=C(CC(C(=O)OC1CCCCC1)S(=O)(=O)O)OC1CCCCC1 (configuration not stated) | inactive
7 | O=P(OC(CCl)CCl)(OC(CCl)CCl)OC(CCl)CCl | 48.3 µM (active) and 54.5 µM (active)
8 | CCC(O)OCCCOC (configuration not stated) | inactive
9 | CSCCC=O | inactive
10 | CCCCC(CC)COC(=O)CS (configuration not stated) | inactive
11 | Nc1cc([N+](=O)[O-])ccc1O | inactive
12 | CCCCC(CC)COC(=O)C(C#N)=C(c1ccccc1)c1ccccc1 (configuration not stated) | 23.7 µM (active)
13 | O=c1[nH]nnc2ccccc12 | inactive
14 | Cc1cccnc1 | inactive
15 | C[C@H]1C[C@@H]2[C@H]([C@@H](O)C[C@@]3(C)[C@H]2CC[C@]3(O)C(=O)CO)[C@@]2(C)C=CC(=O)C=C12 | inactive
16 | CCC(O)OC(O)CC (configuration not stated) | inactive
17 | CCCCCCCCCCCCCCCO | inactive
18 | COCCCOc1ccnc(CS(=O)c2nc3ccccc3[nH]2)c1C (configuration not stated) | inactive
19 | CC(=O)CC(=O)Nc1ccccc1C | inactive

Row | SMILES | Potency
20 | OCC(CO)(CBr)CBr | inactive
21 | CC(C)CC(=O)CC(C)C | inactive
22 | Cc1cccc(O)c1 | inactive
23 | OCCOCCOCCO | inactive
24 | Nc1ccccc1[N+](=O)[O-] | inactive
25 | CN(C)CCCN | inactive
26 | CC(C)(N)CO | inactive
27 | CC[C@H](C)C(=O)O[C@H]1C[C@@H](C)C=C2C=C[C@H](C)[C@H](CC[C@@H]3C[C@@H](O)CC(=O)O3)[C@H]21 | inactive
28 | N[C@@H](Cc1cc(I)c(Oc2cc(I)c(O)c(I)c2)c(I)c1)C(=O)O | inactive
29 | CN(C)CCOCCN(C)C | inactive
30 | Fc1ccc(Br)cc1 | inactive
31 | C=C(C)C(=O)O[C@H]1C[C@@H]2CC[C@@]1(C)C2(C)C | 4.83 µM (active) and inactive
32 | O=C(O)CCCC[C@@H]1SC[C@@H]2NC(=O)N[C@@H]21 | inactive
33 | c1ccc2c(c1)ccc1ccccc12 | 47.2 µM (active) and 24.3 µM (active)
34 | CCCCCCCCCCCCc1ccccc1 | inactive
35 | CC1=C(C)S(=O)(=O)CCS1(=O)=O | inactive
36 | O=C(Oc1ccccc1)c1ccccc1 | inactive
37 | CCc1cccc(C)c1N | inactive

Source: PubChem BioAssay (Tox21)
